Reference: PubChem BioAssay (Tox21)
“And” between values parts separate entries of the source, which are not always exact repeats. Equal entries are not always repeated. Records with an inconclusive call do not appear. Some compounds were tested as several samples or in several runs, with calls that do not always agree. The source made the active and inactive calls. Unless noted, the call rests on the fitted dose curve; in most records, active means well fitted curve in the direction sought with a large enough effect in the repeat runs; inconclusive means weak or mixed curves; inactive means no such curve, though single readings can be large; an effect the other way counts as inactive or inconclusive.

How the values were obtained:
[1] = qHTS assay to identify aromatase inhibitors - cell viability counter screen (AID 743084);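 further: cells stimulated with testosterone during compound exposure; nearly all actives have a fitted effect of over 55% in size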; further: potency means the concentration at half of the fitted maximal effect
[2] = molecular target: Aryl hydrocarbon receptor (Homo sapiens) (UniProt P35869); assay: qHTS assay to identify small molecule that activate the aryl hydrocarbon receptor (AhR) signaling pathway (AID 743085); further: nearly all actives have a fitted effect of over 15% in size; further: potency means the concentration at half of the fitted maximal effect;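 on activation: HG2L7.5c1 human HepG2 liver cells with stably integrated DRE-driven firefly reporter; series mostly up to about 70 µM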
Chain of Aryl hydrocarbon receptor (Homo sapiens) (P35869 whole entry, looked up): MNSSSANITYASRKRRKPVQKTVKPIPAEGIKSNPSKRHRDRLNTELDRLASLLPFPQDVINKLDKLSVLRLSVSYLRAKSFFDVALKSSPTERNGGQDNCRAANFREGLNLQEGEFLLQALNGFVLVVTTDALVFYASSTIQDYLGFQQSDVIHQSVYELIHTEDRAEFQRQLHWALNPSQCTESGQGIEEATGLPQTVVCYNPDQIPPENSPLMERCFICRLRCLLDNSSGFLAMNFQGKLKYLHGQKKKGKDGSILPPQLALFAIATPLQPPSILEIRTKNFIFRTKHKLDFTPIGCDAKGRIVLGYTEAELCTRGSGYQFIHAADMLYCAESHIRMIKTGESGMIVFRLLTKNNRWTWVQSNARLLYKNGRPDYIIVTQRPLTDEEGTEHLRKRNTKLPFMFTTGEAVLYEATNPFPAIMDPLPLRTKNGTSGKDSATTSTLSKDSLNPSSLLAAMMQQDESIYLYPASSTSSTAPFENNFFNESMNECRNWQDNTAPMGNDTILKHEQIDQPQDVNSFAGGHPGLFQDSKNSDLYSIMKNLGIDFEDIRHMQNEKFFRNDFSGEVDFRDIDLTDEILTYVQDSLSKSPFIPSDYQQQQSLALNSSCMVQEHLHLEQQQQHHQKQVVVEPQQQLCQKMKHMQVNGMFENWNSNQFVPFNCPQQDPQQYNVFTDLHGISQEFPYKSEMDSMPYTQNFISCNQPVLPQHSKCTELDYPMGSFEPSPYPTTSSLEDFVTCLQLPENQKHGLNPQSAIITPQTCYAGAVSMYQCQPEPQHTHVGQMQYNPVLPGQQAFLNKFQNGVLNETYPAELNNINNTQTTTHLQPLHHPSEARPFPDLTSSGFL
In short: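 A multiplexed format paired cell viability (CellTiter-Fluor fluorescence) with AhR-dependent luciferase output (ONE-Glo luminescence) in the same wells of HepG2 DRE-luc cells after 24 h compound exposure at 37C.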

[3] = qHTS assay to identify small molecule that activate the aryl hydrocarbon receptor (AhR) signaling pathway - cell viability counter screen (AID 743086); further: nearly all actives have a fitted effect of over 45% in size; further: potency means the concentration at half of the fitted maximal effect
In short: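 HepG2-AhR-luc (HG2L7.5c1) cells, 4000/well, were preincubated 5 h at 37C, exposed to compound in qHTS format for 24 hr at 37C, then given CellTiter-Fluor for 30 min; viability was read as fluorescence in the reporter wells.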

[4] = molecular target: Peroxisome proliferator-activated receptor gamma (Homo sapiens) (UniProt P37231); assay: qHTS assay to identify small molecule agonists of the peroxisome proliferator-activated receptor gamma (PPARg) signaling pathway (AID 743094; active means well fitted activation curve with a large enough effect in the signal ratio in the repeat runs, not every such curve was filed as active; the % refers to the signal ratio)
Chain of Peroxisome proliferator-activated receptor gamma (Homo sapiens) (P37231 whole entry, looked up): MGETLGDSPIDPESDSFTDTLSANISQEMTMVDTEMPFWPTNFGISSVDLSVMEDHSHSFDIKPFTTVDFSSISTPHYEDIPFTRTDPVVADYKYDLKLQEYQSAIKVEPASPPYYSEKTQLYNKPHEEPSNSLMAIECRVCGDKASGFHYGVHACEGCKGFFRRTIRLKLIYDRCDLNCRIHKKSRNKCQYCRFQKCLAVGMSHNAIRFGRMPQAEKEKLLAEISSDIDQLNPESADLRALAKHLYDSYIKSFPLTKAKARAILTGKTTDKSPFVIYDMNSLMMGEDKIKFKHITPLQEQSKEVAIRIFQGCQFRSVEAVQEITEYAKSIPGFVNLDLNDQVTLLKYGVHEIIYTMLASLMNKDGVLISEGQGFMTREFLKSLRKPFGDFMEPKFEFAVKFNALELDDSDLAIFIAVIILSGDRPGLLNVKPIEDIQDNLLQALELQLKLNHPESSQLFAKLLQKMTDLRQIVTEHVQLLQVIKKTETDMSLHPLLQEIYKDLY
In short: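 Compounds dissolved in DMSO were added to PPARg UAS-bla HEK293H cells for 17 h at 37C, and reporter expression was quantified by fluorescence intensity after 1 h with LiveBLAzer B/G FRET substrate.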

[5] = qHTS assay to identify small molecule antagonists of the peroxisome proliferator-activated receptor gamma (PPARg) signaling pathway - cell viability counter screen (AID 743194); further: nearly all actives have a fitted effect of over 55% in size
In short: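 PPARg-UAS-bla HEK293H cells were plated, rested 5 h at 37 C, then treated with compounds plus rosiglitazone (50 nM final) for 17 h at 37 C; viability was then read by CellTiter-Glo luminescence after 30 min at room temperature.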

[6] = qHTS assay for small molecule agonists of the antioxidant response element (ARE) signaling pathway (AID 743202; active means well fitted activation curve with a large enough effect in the signal ratio in the repeat runs, not every such curve was filed as active; the % refers to the signal ratio)
In short: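 Read-out: LiveBLAzer B/G FRET substrate fluorescence after 2 h at room temperature, following 16 h compound treatment at 37 C of HepG2 cells carrying an ARE-driven beta-lactamase reporter.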

[7] = qHTS assay for small molecule agonists of the antioxidant response element (ARE) signaling pathway - cell viability counter screen (AID 743203; calls by dose curve; further: nearly all actives have a fitted effect of over 55% in size)
In short: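 Following 16 hrs of compound treatment at 37C, HepG2 cells with an ARE-controlled beta-lactamase gene were lysed with CellTiter-Glo. Luminescence was read after 30 min at room temperature.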

[8] = qHTS assay for small molecule activators of the heat shock response signaling pathway - cell viability counter screen (AID 743209); further: nearly all actives have a fitted effect of over 50% in size
In short: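 Readout: CellTiter-Glo luminescence, 30 min at room temperature. System: HSE-bla HeLa cells, 1500/well, plated overnight. Treatment: compounds in DMSO, 5 h at 37 C.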

[9] = qHTS assay for small molecule activators of the heat shock response signaling pathway (AID 743210; active means well fitted activation curve with a large enough effect in the signal ratio in the repeat runs, with a control signal flat, not every such curve was filed as active; the % refers to the signal ratio; further: series mostly up to about 63 µM)
In short: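 HSE-bla HeLa cells (beta-lactamase reporter under heat shock response elements) were exposed to compounds for 5 h at 37 C, then loaded with LiveBLAzer B/G FRET substrate for 2.5 h at room temperature before fluorescence reading.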

[10] = qHTS assay to identify small molecule agonists of the peroxisome proliferator-activated receptor delta (PPARd) signaling pathway - cell viability counter screen (AID 743211); further: nearly all actives have a fitted effect of over 55% in size; further: potency means the concentration at half of the fitted maximal effect
In short: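 Tox21 library compounds, delivered in DMSO, were incubated 17 h with PPARd-bla HEK293H cells; cytotoxicity was taken from CellTiter-Glo luminescence read 30 min after reagent addition.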

[11] = molecular target: Peroxisome proliferator-activated receptor delta (Homo sapiens) (UniProt Q03181); assay: qHTS assay to identify small molecule agonists of the peroxisome proliferator-activated receptor delta (PPARd) signaling pathway (AID 743212; calls by dose curve)
Chain of Peroxisome proliferator-activated receptor delta (Homo sapiens) (Q03181 whole entry, looked up): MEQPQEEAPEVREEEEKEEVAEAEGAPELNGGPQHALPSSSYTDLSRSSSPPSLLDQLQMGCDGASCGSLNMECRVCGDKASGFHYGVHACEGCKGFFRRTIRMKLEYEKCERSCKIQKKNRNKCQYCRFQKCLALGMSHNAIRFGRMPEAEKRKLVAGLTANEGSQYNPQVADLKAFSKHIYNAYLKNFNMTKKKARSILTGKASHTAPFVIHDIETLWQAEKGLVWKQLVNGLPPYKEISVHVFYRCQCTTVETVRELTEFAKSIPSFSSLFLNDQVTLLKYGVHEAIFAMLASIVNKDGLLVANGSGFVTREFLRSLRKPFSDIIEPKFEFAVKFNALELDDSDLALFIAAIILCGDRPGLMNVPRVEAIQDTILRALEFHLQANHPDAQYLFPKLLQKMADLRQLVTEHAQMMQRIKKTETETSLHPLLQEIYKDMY
In short: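 GeneBLAzer PPARd UAS-bla HEK293H cells (beta-lactamase reporter under UAS control), plated and rested 5 h at 37 C, then exposed to compounds in DMSO at 37 C; LiveBLAzer B/G FRET substrate added, 2 h room temperature, fluorescence read.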

[12] = qHTS assay to identify small molecule antagonists of the peroxisome proliferator-activated receptor delta (PPARd) signaling pathway - cell viability counter screen (AID 743213); further: nearly all actives have a fitted effect of over 50% in size; further: potency means the concentration at half of the fitted maximal effect
In short: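 Cytotoxicity counter screen: CellTiter-Glo luminescence read 30 min after addition, in the same wells as the reporter assay. There, PPARd UAS-bla HEK293H cells (3000/well) were treated 17 h at 37 C with compound and 300 nM L165041.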

[13] = molecular target: Peroxisome proliferator-activated receptor delta (Homo sapiens) (UniProt Q03181); assay: qHTS assay to identify small molecule antagonists of the peroxisome proliferator-activated receptor delta (PPARd) signaling pathway (AID 743215; active means well fitted inhibition curve with a large enough effect in the signal ratio in the repeat runs, not every such curve was filed as active; the % refers to the signal ratio;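 further: cells stimulated with agonist L165041 at 300 nM final during compound exposure; series mostly up to about 62 µM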)
In short: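 HEK293H UAS-bla, PPARd; agonist L165041 300 nM final with cpd in DMSO; 37 C 17 h; FRET substrate, RT 2 h; fluorescence intensity.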

[14] = molecular target: Bile acid receptor (Homo sapiens) (UniProt Q96RI1); assay: qHTS assay to identify small molecule antagonists of the farnesoid-X-receptor (FXR) signaling pathway (AID 743217; active means well fitted inhibition curve with a large enough effect in the signal ratio in the repeat runs, not every such curve was filed as active; the % refers to the signal ratio)
Chain of Bile acid receptor (Homo sapiens) (Q96RI1 whole entry, looked up): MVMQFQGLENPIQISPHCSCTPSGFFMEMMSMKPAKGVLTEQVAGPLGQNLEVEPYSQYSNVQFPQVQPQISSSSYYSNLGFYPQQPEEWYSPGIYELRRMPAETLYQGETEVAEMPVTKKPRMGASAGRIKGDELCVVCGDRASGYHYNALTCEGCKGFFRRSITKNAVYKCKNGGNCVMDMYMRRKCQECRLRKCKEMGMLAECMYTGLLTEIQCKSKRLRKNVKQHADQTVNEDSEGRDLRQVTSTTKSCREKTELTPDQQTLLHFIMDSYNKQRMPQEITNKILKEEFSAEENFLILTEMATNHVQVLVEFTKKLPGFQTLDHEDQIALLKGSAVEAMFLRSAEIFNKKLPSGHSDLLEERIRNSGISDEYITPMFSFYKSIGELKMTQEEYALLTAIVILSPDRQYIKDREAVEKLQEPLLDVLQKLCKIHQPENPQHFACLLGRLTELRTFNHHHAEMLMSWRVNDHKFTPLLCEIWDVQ
In short: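 GeneBLAzer FXR-UAS-bla HEK 293T, CDCA-stimulated (50 uM final). Compound treatment 16 h, 37 °C. Detection: beta-lactamase cleavage of B/G FRET substrate, fluorescence.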

[15] = qHTS assay to identify small molecule agonists of the farnesoid-X-receptor (FXR) signaling pathway - cell viability counter screen (AID 743218); further: nearly all actives have a fitted effect of over 45% in size; further: potency means the concentration at half of the fitted maximal effect
In short: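 Parallel cytotoxicity test: compound-treated (16 h, 37 C) HEK 293T FXR-bla reporter cells were lysed with CellTiter-Glo and luminescence recorded.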

[16] = molecular target: Bile acid receptor (Homo sapiens) (UniProt Q96RI1); assay: qHTS assay to identify small molecule agonists of the farnesoid-X-receptor (FXR) signaling pathway (AID 743220; active means well fitted activation curve with a large enough effect in the signal ratio in the repeat runs, not every such curve was filed as active; the % refers to the signal ratio)
In short: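 Beta-lactamase reporter under UAS control in GeneBLAzer FXR HEK 293T cells (5000/well) measured with LiveBLAzer FRET substrate after 2 h at room temperature. Compound exposure lasted 16 h at 37C.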

[17] = qHTS assay to identify small molecule antagonists of the farnesoid-X-receptor (FXR) signaling pathway - cell viability counter screen (AID 743221; active means well fitted cell-killing curve with a large enough effect in the repeat runs, not every such curve was filed as active; further: nearly all actives have a fitted effect of over 50% in size; further: potency means the concentration at half of the fitted maximal effect)
In short: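 Cytotoxicity is taken from ATP luminescence (CellTiter-Glo, 30 min, room temperature) in FXR-bla HEK 293T cells previously incubated 16 h at 37 C with compound and chenodeoxycholic acid at 50 uM final.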

[18] = molecular target: Vitamin D3 receptor (Homo sapiens) (UniProt P11473); assay: qHTS assay to identify small molecule agonists of the vitamin D receptor (VDR) signaling pathway (AID 743222; calls by dose curve)
Chain of Vitamin D3 receptor (Homo sapiens) (P11473 whole entry, looked up): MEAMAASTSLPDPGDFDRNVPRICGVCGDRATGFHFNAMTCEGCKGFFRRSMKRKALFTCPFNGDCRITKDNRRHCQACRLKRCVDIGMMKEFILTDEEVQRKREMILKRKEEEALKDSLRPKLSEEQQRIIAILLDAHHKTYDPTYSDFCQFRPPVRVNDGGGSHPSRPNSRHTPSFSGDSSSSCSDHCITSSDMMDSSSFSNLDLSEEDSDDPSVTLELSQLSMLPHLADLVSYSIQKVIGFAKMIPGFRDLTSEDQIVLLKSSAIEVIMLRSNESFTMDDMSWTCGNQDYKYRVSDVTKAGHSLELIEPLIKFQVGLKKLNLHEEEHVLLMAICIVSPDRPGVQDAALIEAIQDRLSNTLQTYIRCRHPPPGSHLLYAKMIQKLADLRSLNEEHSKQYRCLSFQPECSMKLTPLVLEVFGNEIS
In short: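 In VDR-bla cells, compound-induced beta-lactamase expression is quantified by FRET substrate fluorescence. Treatment lasts 16 h at 37C; substrate develops 2 h at room temperature.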

[19] = molecular target: Vitamin D3 receptor (Homo sapiens) (UniProt P11473); assay: qHTS assay to identify small molecule antagonists of the vitamin D receptor (VDR) signaling pathway (AID 743223; active means well fitted inhibition curve with a large enough effect in the signal ratio in the repeat runs, not every such curve was filed as active; the % refers to the signal ratio)
In short: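 Quantitative HTS in VDR-bla reporter cells stimulated with 1alpha,25-dihydroxyvitamin D3, 3 nM final. Compound exposure 16 h, 37C, 5% CO2. Read-out: beta-lactamase FRET substrate fluorescence, 2 h RT.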

[20] = molecular target: Peroxisome proliferator-activated receptor gamma (Homo sapiens) (UniProt P37231); assay: qHTS assay to identify small molecule antagonists of the peroxisome proliferator-activated receptor gamma (PPARg) signaling pathway (AID 743191; calls by dose curve; further: series mostly up to about 63 µM; nearly all actives have a fitted effect of over 30% in size)
In short: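 GeneBLAzer PPARg UAS-bla HEK293H cells carrying a UAS-driven beta-lactamase reporter were plated at 3000 cells/well, preincubated 5 h at 37C, then given compound for 17 h at 37C; LiveBLAzer B/G FRET substrate was read after 1 h at room temperature.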
On the % scale 0 is the no-effect control and ±100 the full control effect.

CCCCOC(=O)c1ccc(O)cc1
inactive: Potency [1] | Potency [2] | Potency [3] | Potency [4] | Potency [5] | Potency [6] | Potency [7] | Potency [8] | outcome [9] | Potency [10] | Potency [11] | Potency [12] | Potency [13] | Potency [14] | Potency [15] | outcome [16] | Potency [17] | Potency [18] | Potency [19]

C/C=C/C=C/C(=O)O
inactive: Potency [1] | Potency [2] | Potency [3] | Potency [5] | activation [6] 7.69% [at 8.36 µM] | Potency [7] | Potency [8] | outcome [9] | Potency [10] | Potency [12] | Potency [15] | Potency [18] | Potency [19]

C=C(C)C(=O)OCC(C)O (centres undefined)
inactive: Potency [1] | Potency [2] | Potency [3] | Potency [5] | Potency [6] | Potency [7] | Potency [8] | outcome [9] | Potency [10] | Potency [11] | Potency [12] | Potency [13] | Potency [15] | Potency [18] | Potency [19]

C=CCc1ccc(O)c(OC)c1
inactive: Potency [1] | Potency [2] | Potency [3] | Potency [4] | Potency [5] | Potency [6] | Potency [7] | Potency [8] | outcome [9] | Potency [10] | Potency [11] | Potency [12] | Potency [15]

Cc1ncc([N+](=O)[O-])n1C
inactive: Potency [1] | Potency [2] | Potency [3] | Potency [5] | Potency [6] | Potency [7] | Potency [8] | outcome [9] | Potency [10] | Potency [11] | Potency [12] | Potency [13] | Potency [14] | Potency [15] | outcome [16] | Potency [18] | Potency [19]

CN1CCC[C@H]1c1cccnc1
inactive: Potency [1] | Potency [2] | Potency [3] | Potency [4] | Potency [20] | Potency [5] | Potency [6] | Potency [7] | Potency [8] | Potency [10] | Potency [12] | Potency [15] | Potency [18] | Potency [19]

CCCC[P+](CCCC)(CCCC)CCCC
inactive: Potency [1] | Potency [2] | Potency [3] | Potency [5] | Potency [6] | Potency [7] | Potency [8] | outcome [9] | Potency [10] | Potency [12] | Potency [14] | Potency [15] | outcome [16] | Potency [17] | Potency [18] | Potency [19]

CCN(Cc1c(F)cccc1Cl)c1c([N+](=O)[O-])cc(C(F)(F)F)cc1[N+](=O)[O-]
active: Potency [10] 17.4 µM | Potency [12] 17.4 µM | Potency [15] 19.5 µM | Potency [17] 21.9 µM
inactive: Potency [1] | Potency [2] | Potency [3] | Potency [5] | Potency [6] | Potency [7] | Potency [8] | Potency [11] | outcome [16] | Potency [19]

O=C1O[C@H]([C@@H](O)CO)C(O)=C1O
inactive: Potency [1] | Potency [2] | Potency [3] | Potency [4] | Potency [20] | Potency [5] | Potency [6] | Potency [7] | Potency [8] | Potency [10] | Potency [12] | Potency [15]

O=CC(=O)c1ccccc1
inactive: Potency [1] | Potency [2] | Potency [3] | Potency [4] | Potency [5] | Potency [6] | Potency [7] | Potency [10] | Potency [11] | Potency [12] | Potency [13] | Potency [15] | Potency [17]

Nc1c(N=Nc2ccc(-c3ccc(N=Nc4cc(S(=O)(=O)O)c5ccccc5c4N)cc3)cc2)cc(S(=O)(=O)O)c2ccccc12
inactive: Potency [4] | Potency [5] | Potency [8] | outcome [9] | Potency [10] | Potency [11] | Potency [12] | Potency [13] | Potency [14] | Potency [15] | outcome [16] | Potency [17] | Potency [19]
active: Potency [1] 13.3 µM and 4.32 µM | Potency [2] 23.7 µM and 24.3 µM | Potency [3] 21.1 µM and 9.68 µM

CCN(CC)C(=O)c1cccc(C)c1
inactive and 60.5 µM (active): Potency [2]
inactive: Potency [1] | Potency [3] | Potency [4] | Potency [5] | Potency [6] | Potency [7] | Potency [8] | outcome [9] | Potency [10] | Potency [11] | Potency [12] | Potency [14] | Potency [15] | outcome [16] | Potency [17] | Potency [18] | Potency [19]

CC(C)NCC(O)c1ccc(O)c(O)c1 (centres undefined)
inactive: Potency [1] | Potency [2] | Potency [3] | Potency [5] | Potency [6] | Potency [7] | Potency [8] | Potency [10] | Potency [12] | Potency [15] | Potency [18] | Potency [19]

Oc1ccccc1
inactive: Potency [1] | Potency [2] | Potency [3] | Potency [5] | Potency [6] | Potency [7] | Potency [8] | Potency [10] | Potency [12] | Potency [14] | Potency [15] | outcome [16] | Potency [17]

C1=CC2C3C=CC(C3)C2C1 (centres undefined)
inactive: Potency [1] | Potency [3] | Potency [7] | Potency [8] | outcome [9] | Potency [12]

O=C1OC2(c3ccccc31)c1cc(Br)c(O)c(Br)c1Oc1c2cc(Br)c(O)c1Br
inactive: Potency [2] | Potency [5] | Potency [7] | Potency [8] | Potency [10] | Potency [12] | Potency [15] | Potency [17]
active: Potency [1] 9.44 µM and 2.2 µM and 4.45 µM | Potency [3] 10.6 µM and 2.77 µM and 6.28 µM

CCOC(N)=O
inactive: Potency [1] | Potency [3] | Potency [5] | Potency [6] | Potency [7] | Potency [8] | outcome [9] | Potency [10] | Potency [11] | Potency [12] | Potency [13] | Potency [15] | Potency [17]
